In the library only some 10% were active in any assay of this set; here they are far more common.
GPT2 inhibitor = Primary qHTS assay for inhibitors of Glutamate pyruvate transaminase 2 (GPT2). Recombinant GPT2, coupled pyruvate oxidase/HRP Amplex Red fluorescence. Potency, µM (series often up to 57.7 µM), usual class: inhibitors. hit rate 0.25% among 100,000; further: nearly all actives have a fitted effect of over 60% in size
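GPT2 10ng/uL, a-KG 250uM, L-Ala 2mM, HEPES pH7.5 + 0.0001% Tween; 30 min RT. Then Amplex mix (PO/HRP/ThPP), 30 min RT dark, fluorescence. AOA 50uM used as positive control.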
Luciferase inh = Firefly luciferase inhibition profiling of diverse chemical library using quantitative high-throughput screening. Luciferin 4-monooxygenase (Photinus pyralis), P08659. purified P. pyralis luciferase, luminescence, biochemical. Potency, µM (doses to about 115 µM), actives largely listed as inhibitors. hit rate 2.5% among 76,000. AID 1347043, 2019; further: nearly all actives have a fitted effect of over 65% in size
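Purified 10nM P. pyralis luciferase with 10uM D-luciferin and 10uM ATP in 50mM Tris acetate pH 7.5, 10mM Mg acetate, 0.01% Tween-20, 0.05% BSA. qHTS titration; luminescence read by CCD imager.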
HEK293 tox = Cytotoxic Profiling in HEK 293 Cell Line of Diverse Libraries Using Quantitative High-Throughput Screening | HEK 293 viability, ATP luminescence (CellTiter-Glo), 48-72 h | Potency, µM (top dose mostly 115 µM), most hits filed as inhibitors | hit rate 6.6% among 94,000 | AID 1345083, 2018; further: nearly all actives have a fitted effect of over 60% in size
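HEK 293 cells at 250 cells/well were exposed to compounds by pintool transfer for 48 or 72 hr at 37 degree Celsius, 5% CO2. Viability was read as ATP-coupled luminescence with CellTiter-Glo after 10 min at room temperature.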
3T3 cytotox = Cytotoxic Profiling in NIH 3T3 Cell Line of Diverse Libraries Using Quantitative High-Throughput Screening. Potency, µM (doses to about 96.7 µM), actives largely listed as inhibitors. hit rate 4.3% among 94,000. NIH 3T3 viability, CellTiter-Glo ATP luminescence, 48-72 h; further: nearly all actives have a fitted effect of over 55% in size
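NIH 3T3 cells at 400 cells/well received 23 nL of compound by pintool and were incubated 48 or 72 h at 37 °C. Viability was read as ATP-coupled CellTiter-Glo luminescence.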
hNpr1 antagonist = Natriuretic polypeptide receptor (hNpr1) antagonism - Primary qHTS; Atrial natriuretic peptide receptor 1 (Homo sapiens), P16066; HEK293 hNpr1 GloSensor cGMP, ANP-stimulated luminescence; Potency, µM (doses to about 46.3 µM), actives largely listed as inhibitors; hit rate 1.6% among 76,000; calls by dose curve; further: nearly all actives have a fitted effect of over 60% in size
Target sequence (P16066 whole entry, looked up): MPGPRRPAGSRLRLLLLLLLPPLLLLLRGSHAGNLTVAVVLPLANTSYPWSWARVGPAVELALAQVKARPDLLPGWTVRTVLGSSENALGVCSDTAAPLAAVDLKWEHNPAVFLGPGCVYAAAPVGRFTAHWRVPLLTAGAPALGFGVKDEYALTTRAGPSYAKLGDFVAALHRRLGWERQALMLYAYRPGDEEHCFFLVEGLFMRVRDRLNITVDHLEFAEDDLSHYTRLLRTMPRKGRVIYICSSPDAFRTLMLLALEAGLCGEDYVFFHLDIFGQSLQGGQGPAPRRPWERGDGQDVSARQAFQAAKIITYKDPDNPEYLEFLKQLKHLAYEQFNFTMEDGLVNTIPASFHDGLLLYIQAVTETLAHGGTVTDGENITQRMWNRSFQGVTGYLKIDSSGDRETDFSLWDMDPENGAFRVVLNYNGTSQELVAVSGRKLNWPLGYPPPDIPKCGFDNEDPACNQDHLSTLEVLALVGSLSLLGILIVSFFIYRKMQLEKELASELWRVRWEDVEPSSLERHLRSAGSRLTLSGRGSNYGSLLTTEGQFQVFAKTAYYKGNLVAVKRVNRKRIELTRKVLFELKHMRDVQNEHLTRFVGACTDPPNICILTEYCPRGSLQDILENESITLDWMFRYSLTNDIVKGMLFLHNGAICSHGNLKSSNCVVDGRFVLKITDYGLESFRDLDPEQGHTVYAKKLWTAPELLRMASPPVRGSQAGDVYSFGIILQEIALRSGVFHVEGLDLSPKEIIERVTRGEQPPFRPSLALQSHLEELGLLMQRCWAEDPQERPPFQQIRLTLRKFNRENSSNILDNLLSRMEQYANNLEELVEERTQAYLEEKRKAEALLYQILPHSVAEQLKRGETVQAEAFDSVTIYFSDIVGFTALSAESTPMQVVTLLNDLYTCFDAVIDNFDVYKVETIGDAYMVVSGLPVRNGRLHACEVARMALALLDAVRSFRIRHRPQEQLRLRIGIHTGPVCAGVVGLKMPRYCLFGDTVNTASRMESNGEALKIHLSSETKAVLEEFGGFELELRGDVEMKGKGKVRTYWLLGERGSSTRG
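Compound pre-incubated 30 min at room temperature on GloSensor-loaded HEK293 cells stably carrying hNpr1 and the pGS-40F cGMP biosensor. Stimulation uses hNppA at 0.1 nM final; luminescence is taken at baseline and 20 min post-agonist.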
Npr1 antag conf = Natriuretic polypeptide receptor (hNpr1) antagonism - Confirmation; shares compounds with hNpr1 antagonist; HEK293 hNpr1 cGMP GloSensor luminescence, ANP-stimulated; Potency, µM (highest dose often 57.6 µM), actives largely listed as inhibitors; hit rate 76% among 1,400; calls by dose curve; further: nearly all actives have a fitted effect of over 70% in size
NPR2 antag = Natriuretic polypeptide receptor (hNpr2) antagonism - Subtype selectivity assay | shares compounds with hNpr1 antagonist | hit rate 67% among 1,400 | HEK293 hNpr2 GloSensor cGMP luminescence, CNP-stimulated | AID 1347046, 2019 | Potency, µM (titrated, usually from 57.6 µM), usual class: inhibitors; calls by dose curve; further: nearly all actives have a fitted effect of over 70% in size
FLuc inh counter = Natriuretic polypeptide receptor (hNpr1) antagonism - Confirmation firefly luciferase (FLuc) inhibition counterscreen; shares compounds with hNpr1 antagonist; purified FLuc enzyme, luminescence, Km substrate; Potency, µM (series often up to 57.6 µM), actives largely listed as inhibitors; hit rate 0.7% among 1,400; AID 1347047, 2019
GloSensor cGMP = Natriuretic polypeptide receptor (hNpr1) antagonism - Counterscreen GloSensor control cell line; shares compounds with hNpr1 antagonist; HEK293 GloSensor cGMP, SNP-stimulated, luminescence; Potency, µM (doses to about 57.6 µM), actives largely listed as inhibitors; hit rate 69% among 1,400; calls by dose curve; further: nearly all actives have a fitted effect of over 70% in size
Of the large screens only hits and unclear results are named; the others gave an inactive call (follow-up assays come after a bar, where shown). Unless noted, the call rests on the fitted dose curve; in most records, active means well fitted curve in the direction sought with a large enough effect; inconclusive means small, poorly fitted or top-dose-only effect, or another doubt; inactive means no such curve, though single readings can be large; an effect the other way counts as inactive or inconclusive.

CC(C)(C)c1nc(C(=O)NCc2ccc(F)cc2)n2ccncc12	HEK293 tox inconclusive, 3T3 cytotox inconclusive (no result: Luciferase inh, hNpr1 antagonist)
COc1ccccc1C(=O)N1CCCN(c2ccnc3ccnn23)CC1	none (no result: Luciferase inh, hNpr1 antagonist)
CC(C)CNC(=O)N1CC(Oc2ccc(-c3noc(C4CCOCC4)n3)cc2)C1	HEK293 tox inconclusive, 3T3 cytotox inconclusive, hNpr1 antagonist 14µM | Npr1 antag conf 4.8µM | NPR2 antag 5.4µM | FLuc inh counter inactive | GloSensor cGMP 4.3µM
Cc1cccc(C(=O)N[C@@H]2CN(C3CCOCC3)C[C@H]2CN(C)C)c1	HEK293 tox inconclusive
CCc1[nH]c2c(CNC(=O)c3cnc(C)nc3)cc(C)cc2c1C	3T3 cytotox inconclusive
CC(C)NC(=O)c1ccc2nnc(-c3ccc(Cl)cc3)n2c1	none (no result: Luciferase inh, hNpr1 antagonist)
O=C(NCCN1CCOCC1)c1nc2sccn2c1-c1ccncc1	none (no result: Luciferase inh, hNpr1 antagonist)
CN1Cc2ccc(Nc3ccccc3)nc2C(C)(C(=O)NCCc2ccccn2)C1 (centres undefined)	GPT2 inhibitor inconclusive, HEK293 tox inconclusive, 3T3 cytotox inconclusive
Cc1ccc(C(=O)NCCn2ccn3nc(-c4ccc(C)cc4C)cc3c2=O)cc1	Luciferase inh inconclusive
Cc1ccc(N2CCN(C(=O)C3CCCN(c4cnn(Cc5ccccc5)c(=O)c4)C3)CC2)cc1 (centres undefined)	HEK293 tox 25µM, 3T3 cytotox inconclusive, hNpr1 antagonist 10µM | Npr1 antag conf 17µM | NPR2 antag 19µM | FLuc inh counter inactive | GloSensor cGMP 15µM
CCN1C(=O)Cc2ccccc2C1C(=O)NCc1ccccc1Br (centres undefined)	GPT2 inhibitor inconclusive | Npr1 antag conf inactive | NPR2 antag inconclusive | FLuc inh counter inactive | GloSensor cGMP inactive
Cc1ccc(CN2CCc3nc(C(=O)Nc4ccc(Cl)cc4)oc3CC2)cc1	HEK293 tox inconclusive, 3T3 cytotox inconclusive, hNpr1 antagonist 14µM | Npr1 antag conf 11µM | NPR2 antag 9.9µM | FLuc inh counter inactive | GloSensor cGMP 14µM
COc1ccc(OC)c(NC(=O)c2ccc3c(c2)N(S(=O)(=O)c2ccccc2)CC3)c1	GPT2 inhibitor inconclusive, Luciferase inh inconclusive, HEK293 tox inconclusive, 3T3 cytotox inconclusive
COCCCNC(=O)c1csc(N2CCN(c3ccccc3)CC2)n1	HEK293 tox inconclusive
COc1cccc(CN2CC3(C2)C(=O)N(Cc2ccccc2)C(=O)[C@@H]2C[C@@H](O)CN23)c1	none
CCn1ccc(C(=O)N2CCC3(CC2)CCC3(O)CC)n1 (centres undefined)	none
O=C(c1ccncc1)N1CCC(CCOc2ccc(F)cc2)C1 (centres undefined)	HEK293 tox inconclusive, 3T3 cytotox inconclusive
CNC(=O)[C@@H]1CN(Cc2ccc(C#N)cc2)C[C@H]1COC	none
O=C(Nc1ccc(Cl)cc1)c1nc2c(o1)CCN(Cc1ccc3c(c1)CCO3)CC2	GPT2 inhibitor inconclusive, HEK293 tox inconclusive, 3T3 cytotox inconclusive, hNpr1 antagonist 5µM | Npr1 antag conf 6.3µM | NPR2 antag 11µM | FLuc inh counter inactive | GloSensor cGMP 8.9µM
C[S+](=O)([O-])CCn1ncc2cc(OCc3cccc(-c4ccc(Cl)cc4)c3)ccc21	GPT2 inhibitor inconclusive, HEK293 tox inconclusive, 3T3 cytotox inconclusive, hNpr1 antagonist inconclusive | Npr1 antag conf 31µM | NPR2 antag 31µM | FLuc inh counter inconclusive | GloSensor cGMP 35µM
O=C(c1ccc(F)cc1)N1CCCC(C(=O)N2CCC(c3nc4ccncc4[nH]3)C2)C1 (centres undefined)	none (no result: Luciferase inh, hNpr1 antagonist)
COc1ccc2nc(C[C@@H]3C[C@@H](C(C)C)[C@H](CNCc4ccccc4OC)C=C3C)[nH]c2c1	HEK293 tox 20µM, 3T3 cytotox 28µM | Npr1 antag conf inconclusive | NPR2 antag inconclusive | FLuc inh counter inactive | GloSensor cGMP inactive
COC1CN(c2cccc(F)c2)C12CCN(C(=O)C1(c3ccccc3)CC1)CC2 (centres undefined)	HEK293 tox inconclusive, 3T3 cytotox inconclusive (no result: Luciferase inh, hNpr1 antagonist)
CC1CCN(C(=O)CN2C(=O)NC(c3ccccc3)C3=C2COC3=O)CC1 (centres undefined)	none
Cc1cccc2c1nc1n2[C@@H](CNCc2ccc(S(C)(=O)=O)cc2)COC1	HEK293 tox inconclusive, 3T3 cytotox inconclusive, hNpr1 antagonist 25µM | Npr1 antag conf 31µM | NPR2 antag 35µM | FLuc inh counter inactive | GloSensor cGMP 22µM
O=C(c1cc(CN2CCOCC2)on1)N1CCC(c2nc(C3CCOCC3)no2)C1 (centres undefined)	none | Npr1 antag conf inactive | NPR2 antag inactive | FLuc inh counter inactive | GloSensor cGMP inactive
Cc1cc(=O)n(CC(=O)Nc2cccc(C(F)(F)F)c2)c(N2CCC(C)CC2)n1	HEK293 tox 35µM, 3T3 cytotox 22µM, hNpr1 antagonist 10µM | Npr1 antag conf 12µM | NPR2 antag 14µM | FLuc inh counter inactive | GloSensor cGMP 11µM
COCCCNC(=O)c1cc(C2CC2)nc2onc(C3CCCNC3)c12 (centres undefined)	none (no result: Luciferase inh, hNpr1 antagonist)
C[S+](=O)([O-])CCn1ncc2cc(OCC3CCN(C(=O)OC4CCCC4)CC3)ccc21	HEK293 tox inconclusive, 3T3 cytotox inconclusive, hNpr1 antagonist 10µM | Npr1 antag conf 11µM | NPR2 antag 11µM | FLuc inh counter inactive | GloSensor cGMP 9.7µM
COc1ccc(C(=O)N2CCCCCCNC(=O)[C@@H]3C[C@@H](c4nc(-c5cccnc5)no4)C[C@@H]32)cn1	none

Source: PubChem BioAssay
